Most compounds without a hit are left out; they make up all but 11% or so of the library.
HEK293 tox – HEK 293 cell cytotoxicity | HEK 293 viability, ATP luminescence (CellTiter-Glo), 48-72 h | Potency, µM (highest dose often 115 µM), usual class: inhibitors | 94,000 compounds, 6.6% hits; note: nearly all actives have a fitted effect of over 60% in size
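HEK 293 cells seeded at 250 cells/well were exposed to compound for 48 or 72 hr at 37 degree Celsius. Viability taken as ATP content by CellTiter-Glo luminescence.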
FLuc inh – Photinus pyralis luciferase inhibition | P08659 | purified P. pyralis luciferase, luminescence, biochemical | AID 1347043 | Potency, µM (doses to about 115 µM), usual class: inhibitors | 76,000 compounds, 2.5% hits; note: nearly all actives have a fitted effect of over 65% in size
Target sequence (P08659 whole entry, looked up): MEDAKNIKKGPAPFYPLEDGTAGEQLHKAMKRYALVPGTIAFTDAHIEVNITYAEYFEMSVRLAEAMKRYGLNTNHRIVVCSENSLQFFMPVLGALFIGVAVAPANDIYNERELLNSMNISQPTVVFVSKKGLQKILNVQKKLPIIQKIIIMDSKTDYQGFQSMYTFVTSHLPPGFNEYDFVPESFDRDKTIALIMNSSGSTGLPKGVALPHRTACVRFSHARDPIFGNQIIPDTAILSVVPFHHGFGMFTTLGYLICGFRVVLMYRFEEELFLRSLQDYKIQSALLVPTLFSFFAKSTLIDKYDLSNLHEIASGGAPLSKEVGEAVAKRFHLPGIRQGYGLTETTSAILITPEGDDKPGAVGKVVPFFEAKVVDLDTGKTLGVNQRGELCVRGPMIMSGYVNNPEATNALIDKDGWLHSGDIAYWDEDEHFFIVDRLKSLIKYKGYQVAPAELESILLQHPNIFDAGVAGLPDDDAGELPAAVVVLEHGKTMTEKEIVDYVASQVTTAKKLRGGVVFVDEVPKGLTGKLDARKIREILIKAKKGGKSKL
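Purified 10nM P. pyralis luciferase with 10uM D-luciferin and 10uM ATP in 50mM Tris acetate pH 7.5, 10mM Mg acetate, 0.01% Tween-20, 0.05% BSA. qHTS titration; luminescence read by CCD imager.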
3T3 cytotox – NIH 3T3 cell cytotoxicity; NIH 3T3 viability, CellTiter-Glo ATP luminescence, 48-72 h; Potency, µM (doses to about 96.7 µM), usual class: inhibitors; 94,000 compounds, 4.3% hits; AID 1345082; note: nearly all actives have a fitted effect of over 55% in size
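Cytotoxicity is measured as loss of cellular ATP: NIH 3T3 cells (400/well) are exposed to compound for 48 or 72 hr at 37 °C, then CellTiter-Glo luminescence is imaged after 10 min at room temperature.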
hNpr1 antagonist – blocks ANP-stimulated signaling of human Npr1 receptor | P16066 | HEK293 hNpr1 GloSensor cGMP, ANP-stimulated luminescence | 76,000 compounds, 1.6% hits | AID 1347048 | Potency, µM (doses to about 46.3 µM), hits mostly inhibitors; calls by dose curve; note: nearly all actives have a fitted effect of over 60% in size
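Compound pre-incubated 30 min at room temperature on GloSensor-loaded HEK293 cells stably carrying hNpr1 and the pGS-40F cGMP biosensor. Stimulation uses hNppA at 0.1 nM final; luminescence is taken at baseline and 20 min post-agonist.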
A number is an active result; ! = not active in a repeat. Unless noted, calls come from the whole dose curve; as a rule, active = well fitted curve in the direction sought with a large enough effect; inconclusive = small, poorly fitted or top-dose-only effect, or another doubt; inactive = no such curve, though single readings can be large; an effect the other way counts as inactive or inconclusive.

Results for Cc1nn2c(c1-c1ccccc1N1CCCC1)N(C(=O)c1cccc(N(C)C)c1)CCC2 ?
HEK293 tox: 89µM; FLuc inh: inactive; 3T3 cytotox: inconclusive; hNpr1 antagonist: inactive

What do the screens show for `CN1C(=O)C2(CCN(S(=O)(=O)c3ccc(F)cc3)C2)c2ccccc21` (stereo not drawn)?
HEK293 tox: inconclusive; FLuc inh: inactive; 3T3 cytotox: inactive; hNpr1 antagonist: inactive

How did COc1ccc(S(=O)(=O)N[C@H]2C[C@@H](c3nc(-c4ccc5c(c4)OCO5)no3)N(C)C2)cc1 do in these assays?
HEK293 tox: inconclusive; FLuc inh: inactive; 3T3 cytotox: inconclusive; hNpr1 antagonist: inconclusive

What do the screens show for `COc1cccc(S(=O)(=O)N2CCN(C3CCN(CCC(C)C)C3=O)CC2)c1` (stereo not drawn)?
HEK293 tox: inactive; FLuc inh: inactive; 3T3 cytotox: inactive; hNpr1 antagonist: inactive

What do the screens show for `O=C(CCC1CCCN(Cc2cc3ccccc3s2)C1)Nc1ccccc1F` (stereo not drawn)?
HEK293 tox: inconclusive; FLuc inh: inactive; 3T3 cytotox: inconclusive; hNpr1 antagonist: inconclusive

What do the screens show for `C=CCN(C)C(=O)[C@@H]1Cc2cn(Cc3nccn3C)c3cccc(c23)[C@H](CC(C)C)N1`?
HEK293 tox: 100µM; FLuc inh: inactive; 3T3 cytotox: inconclusive; hNpr1 antagonist: inactive

How did O=c1n(-c2ccc(C(F)(F)F)cc2)nc2n1CCN(Cc1ccc(F)cc1)C2 do in these assays?
HEK293 tox: 31.6µM!; FLuc inh: inactive; 3T3 cytotox: 39.8µM; hNpr1 antagonist: inactive

Results for NCc1cccc(-c2cc(C(F)(F)F)ccc2Cl)c1 ?
HEK293 tox: 70.8µM; 3T3 cytotox: inconclusive

How did COc1cc(OC)cc(C(=O)NC2CCCN(c3cc(-c4ccc(F)cc4)[nH]n3)C2)c1 (stereo not drawn) do in these assays?
HEK293 tox: 44.7µM; FLuc inh: inconclusive; 3T3 cytotox: inconclusive; hNpr1 antagonist: inactive

What do the screens show for `CCNc1cc(N2CCC(CCC(=O)Nc3cccc(OC)c3)CC2)ncn1`?
HEK293 tox: inconclusive; FLuc inh: inconclusive; 3T3 cytotox: inactive; hNpr1 antagonist: inconclusive

How did COC(=O)[C@@H]1Cc2c([nH]c3ccccc23)[C@H]2C[C@@H](NCc3cccnc3)C[C@@H](c3ccccc3)N21 do in these assays?
HEK293 tox: 22µM; FLuc inh: inactive; 3T3 cytotox: inconclusive; hNpr1 antagonist: inactive

What do the screens show for `O=C(NC1CCCN(c2ccnc3ccnn23)C1)c1ccc(Cl)cc1` (stereo not drawn)?
HEK293 tox: 40µM; 3T3 cytotox: inconclusive

What do the screens show for `CCCCN(C)C(=O)c1cccc2c1CCN2C(=O)Nc1ccc(OC)cc1`?
HEK293 tox: inconclusive; FLuc inh: 17.8µM; 3T3 cytotox: inactive; hNpr1 antagonist: inactive

What do the screens show for `CNCC(=O)N1CCC2(CC1)CN(Cc1ccccc1)CC2CO` (stereo not drawn)?
HEK293 tox: inactive; FLuc inh: inactive; 3T3 cytotox: inactive; hNpr1 antagonist: inactive

Results for CCc1nnc([C@@H]2CC(F)(F)CN2C(=O)CCn2cccn2)o1 ?
HEK293 tox: inactive; FLuc inh: inactive; 3T3 cytotox: inactive; hNpr1 antagonist: inactive

How did Clc1cc(NC2CCCCCC2)n2nccc2n1 do in these assays?
HEK293 tox: 89µM; FLuc inh: inactive; 3T3 cytotox: inconclusive; hNpr1 antagonist: inactive

What do the screens show for `COC(=O)C1=C(C)N=C2SC=C(CC(=O)NC3CC3)N2C1c1ccc(C(C)C)cc1` (stereo not drawn)?
HEK293 tox: inconclusive; FLuc inh: inactive; 3T3 cytotox: inactive; hNpr1 antagonist: inactive

Results for COc1ccc(Cl)cc1-c1ccc2c(c1)C(=O)N1C[C@H](O)C[C@H]1C(=O)N2 ?
HEK293 tox: inconclusive; FLuc inh: inactive; 3T3 cytotox: inconclusive; hNpr1 antagonist: inactive

Results for Cc1cc(F)ccc1OC1CN(Cc2ccc(C#N)cc2)C1 ?
HEK293 tox: 63µM; FLuc inh: inactive; 3T3 cytotox: inconclusive; hNpr1 antagonist: inactive

How did O=C(NCC1CCOCC1)Nc1ccc(Cl)cc1C(F)(F)F do in these assays?
HEK293 tox: inactive; FLuc inh: inactive; 3T3 cytotox: inactive; hNpr1 antagonist: inactive

How did CN(CCO)C[C@@H]1CN(C(=O)c2ccc3c(c2)CCC3)C[C@@H]1CO do in these assays?
HEK293 tox: inactive; FLuc inh: inactive; 3T3 cytotox: inactive; hNpr1 antagonist: inactive

What do the screens show for `Cc1cc(N2CCN(Cc3ccccc3)CC(O)C2)nc(N)n1` (stereo not drawn)?
HEK293 tox: inactive; FLuc inh: inactive; 3T3 cytotox: inactive; hNpr1 antagonist: inactive

What do the screens show for `CN1CCc2[nH]cnc2C12CCN(C(=O)c1cccc(-n3cccn3)c1)CC2`?
HEK293 tox: inactive; FLuc inh: inactive; 3T3 cytotox: inactive; hNpr1 antagonist: inactive

Results for Fc1cnc(N2CCCC(OCc3cccnc3)C2)nc1N1CCOCC1 (stereo not drawn) ?
HEK293 tox: inconclusive; FLuc inh: inactive; 3T3 cytotox: inconclusive; hNpr1 antagonist: inactive

How did COCCn1cc2c3c(cccc31)CN(C(=O)c1cccc(C(F)(F)F)c1)CC2 do in these assays?
HEK293 tox: inconclusive; FLuc inh: inactive; 3T3 cytotox: 32µM; hNpr1 antagonist: inactive

What do the screens show for `CCc1nc(N2CCC(n3c(=O)[nH]c4ccccc43)CC2)c2cnn(C)c2n1`?
HEK293 tox: inconclusive; FLuc inh: inactive; 3T3 cytotox: inconclusive; hNpr1 antagonist: inactive

Results for CCCNC(=O)[C@@H]1Cc2cn(Cc3ccccn3)c3cccc(c23)[C@H](CC(C)C)N1 ?
HEK293 tox: inconclusive; FLuc inh: inactive; 3T3 cytotox: inconclusive; hNpr1 antagonist: inactive

What do the screens show for `CN1C[C@@H](NC(=O)Nc2ccc(F)cc2F)C[C@H]1c1nc(-c2ccc(Cl)cc2)no1`?
HEK293 tox: inconclusive; FLuc inh: 70.8µM; 3T3 cytotox: inactive; hNpr1 antagonist: inconclusive

Results for O=C(CCc1ccc2c(c1)CN(C(=O)C1CC1)CCO2)NCc1cc(F)cc(F)c1 ?
HEK293 tox: inactive; FLuc inh: inactive; 3T3 cytotox: inactive; hNpr1 antagonist: inactive

Results for c1cc(-c2cc3c(ccn3Cc3ccncc3)c(N3CCOCC3)n2)cc(N2CCOCC2)c1 ?
HEK293 tox: inconclusive; FLuc inh: inactive; 3T3 cytotox: 32µM; hNpr1 antagonist: inactive

Results for CN(CC(=O)N1CCC(CCOc2ccc(F)cc2)C1)S(=O)(=O)c1cccs1 (stereo not drawn) ?
HEK293 tox: 50.1µM; FLuc inh: inactive; 3T3 cytotox: inconclusive; hNpr1 antagonist: inconclusive

How did Cc1noc(-c2cn(C3CCN(C(=O)COc4ccc(F)cc4)CC3)nn2)n1 do in these assays?
HEK293 tox: inactive; FLuc inh: inactive; 3T3 cytotox: inconclusive; hNpr1 antagonist: inactive

Results for Fc1ccccc1-c1noc(-c2nc(-c3ccccc3F)no2)n1 ?
HEK293 tox: inactive; FLuc inh: inactive; 3T3 cytotox: inactive; hNpr1 antagonist: inactive

Results for CC(=O)Nc1cccc(-c2nc(-c3c(C)noc3C)cc3c2cc(-c2ccccc2)n3C)c1 ?
HEK293 tox: inconclusive; FLuc inh: inactive; 3T3 cytotox: 11µM; hNpr1 antagonist: inactive

How did Cc1ccc(CNC(=O)C2CCN(C(=O)c3nnn4c3COC(c3ccc(C)cc3)C4)CC2)cc1 (stereo not drawn) do in these assays?
HEK293 tox: inactive; FLuc inh: inactive; 3T3 cytotox: inactive; hNpr1 antagonist: inactive

Results for COc1ccc(CNC2CN(C(=O)OC(C)(C)C)C2)cc1 ?
HEK293 tox: inactive; 3T3 cytotox: inactive
